Test results reported in PubChem BioAssay (NCATS).
Records with an inconclusive call do not appear. A call without a number means that no potency is given here. A number with no mark means an inactive call. Activity calls are given as the source filed them. The call rests on the fitted dose curve; in most records, active means well fitted cell-killing curve with a large enough effect; inconclusive means small, poorly fitted or top-dose-only effect, or effect the other way; inactive means flat fitted curve, though single readings scatter.

Tests used:
Tov-21-G = test: Primary qHTS to identify gynecologic anti-cancer compounds using libraries of approved drugs and bioactive compounds (AID 1345084); conditions: Gynecologic cancer cell panel viability, ATPlite luminescence, 48 h; series mostly up to 57.5 µM; further: nearly all actives have a fitted effect of over 55% in size
Method in brief: (§1)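 Cell viability after 48 h drug treatment, ATPlite luminescence readout; five doses.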

Tov112D = test: as above; conditions: Gynecologic cancer cell panel viability, ATPlite luminescence, 48 h; series mostly up to 57.5 µM
Method in brief: as §1
Potency means the concentration at half of the fitted maximal effect.

Row | SMILES | Potency (Tov-21-G) | Potency (Tov112D) | activity change, negative = cytotoxicity (Tov-21-G) | activity change, negative = cytotoxicity (Tov112D)
1 | CC(=O)NC(C)c1cnc(-c2cnc(Oc3ccc(OC(C)C)cc3)s2)s1 (stereo not drawn) | inactive | inactive |  | 
2 | Fc1ccc(CN2CCC(Nc3ccc(C(F)(F)F)nn3)CC2)cc1F | inactive | inactive |  | 
3 | CC1(C)CCCC2(C)C1C(OC(=O)/C=C/C=C/C=O)C=C1COC(=O)C12O (stereo not drawn) | inactive | inactive |  | 
4 | COc1ccc(C#Cc2ccc(C(=O)N3CCC[C@@H](O)C3)c(F)c2)cc1 | 7.08 µM (active) | 8.91 µM (active) |  | 
5 | C=C(C(=O)O)[C@@H]1CC=C(CCC(C)=O)[C@@H](C)CC1 | inactive | inactive |  | 
6 | Cc1cc(C)c(S(=O)(=O)n2cc(C)cc2C)c(C)c1 | inactive | inactive |  | 
7 | Cc1ccc(NC(=O)c2ccc(CN3CCNCC3)cc2)cc1Nc1nccc(-c2cccnc2)n1 | 28.2 µM (active) | 28.2 µM (active) |  | 
8 | CC1(C(=O)Nc2ccc(F)nc2)CCCN1c1nc(Nc2cc(C3CC3)[nH]n2)c2cccn2n1 (stereo not drawn) | 14.1 µM (active) | inactive |  | 
9 | CCOC(=O)C1=Cc2ccc(C(F)(F)C(F)(F)F)cc2N=C(N)C1 | inactive | inactive |  | 
10 | COc1cccc(NCCC2(c3ccccc3)CC(C)(C)OC(C)(C)C2)c1 | inactive | inactive |  | 
11 | Cc1cc(F)ccc1-c1nc(NCCN=C(N)NC#N)nc2c1ccc(=O)n2-c1c(F)cccc1F | inactive | inactive |  | 
12 | C=CC(=O)N1CCCN(c2cc(NCCC(=O)O)nc(-c3ccccn3)n2)CC1 | inactive | inactive |  | 
13 | O=C(NC1CCC1)c1ccc(C#Cc2cccc(F)c2)nc1 | inactive | inactive |  | 
14 | C=C1CC[C@@H]2[C@](C)(CO)[C@H](O)CC[C@@]2(C)[C@@H]1C/C=C1/C(=O)OCC1OC(=O)/C(=C/CO)C(O)C[C@@H]1C(=C)CC[C@@H]2[C@](C)(CO)[C@H](O)CC[C@]21C (stereo partly drawn) | inactive | inactive |  | 
15 | O=C(c1ccc(F)cc1)N1CCCC(c2nc(-c3ccc(F)cc3)no2)C1 (stereo not drawn) | inactive | inactive |  | 
16 | CCC/C=C/c1cc2c(C=O)c(O)c(CC=C(C)C)cc2o1 | inactive | inactive |  | 
17 | C/C=C(\C)C(=O)OC1C=C(C)CC(OC(=O)c2ccc(O)cc2)C2C1(C)CCC2(O)C(C)C (stereo not drawn) | inactive | inactive |  | 
18 | Fc1ccc(-c2nc(-c3c(F)cccc3F)[nH]c2-c2ccncc2)cc1 | inactive | inactive |  | 
19 | CCC(=O)N1CCOc2c(cc(-c3ccc(OC)c(OC)c3)cc2OC[C@H]2CCCN(C)C2)C1 | inactive | inactive |  | 
20 | COC(=O)c1cc(Br)cnc1N1CCC(NC2CCCCC2)C(O)C1 (stereo not drawn) | inactive | inactive |  | 
21 | C=C(COC(=O)C(O)C(O)CN)C12OC1C1(C)C(=CC2=O)C(O)C(O)CC1C (stereo not drawn) | inactive | inactive |  | 
22 | Cc1ccc(C)c(NS(=O)(=O)c2cc(C(=O)Nc3ccccc3-c3ccccc3)ccc2C)c1 | inactive | inactive |  | 
23 | CC(=O)OC/C(=C/C(=O)O)CC[C@@H]1C(C=O)=CC[C@@H]2C(C)(C)CCC[C@@]12C | inactive | inactive |  | 
24 | Cc1nc2cc(C(=O)NCc3ccccn3)nn2c(C)c1Cc1cccc(Cl)c1 | inactive | inactive |  | 
25 | C/C=C(/C)C(=O)O[C@@H]1C[C@@H](OC(=O)CC(C)C)C2(C)C3C(=O)C=C(C)C2C3C1(C)C (stereo partly drawn) | inactive | inactive |  | 

Row | SMILES | Potency (Tov-21-G) | Potency (Tov112D) | activity change, negative = cytotoxicity (Tov-21-G) | activity change, negative = cytotoxicity (Tov112D)
26 | CC(C)(C[C@@](O)(Cc1cc2ccncc2[nH]1)C(F)(F)F)c1cc(F)ccc1O | inactive | inactive |  | 
27 | CC(F)(F)CN1CCOc2c(nn(-c3ccccc3Cl)c2-c2ccc(Cl)cc2)C1=O | inactive | inactive |  | 
28 | S=C(c1ccc(-c2ccc(Cl)c(Cl)c2)o1)N1CCCCC1 | inactive | inactive |  | 
29 | Cc1c(F)ccc(C(=O)Nc2cc([N+](=O)[O-])ccc2N2CCN(C)CC2)c1Cl | inactive | inactive |  | 
30 | O=c1[nH]c2cccc(N3CCN(Cc4ccc(-c5ccccc5)cc4)CC3)c2o1 | inactive | inactive |  | 
31 | O=C1Cc2c([nH]c3ccc(Br)cc23)-c2ncccc2N1 | inactive | inactive |  | 
32 | O=C(NCCN1CCN(c2cccc3c2OCCO3)CC1)c1ccc(F)cc1 | inactive | inactive |  | 
33 | O=S(=O)(c1ccccc1)N(CC(F)(F)F)c1ccc(C(O)(C(F)(F)F)C(F)(F)F)cc1 | inactive | inactive |  | 
34 | C=C1CCC2C(C)(C(=O)O)CCCC2(C)C1CCC1=CCOC1=O (stereo not drawn) | inactive | inactive |  | 
35 | CC1=CC2/C=C(\C)CCC(O)C/C=C/C(=O)OC23C(=O)NC(CC(C)C)C3C1C (stereo not drawn) | inactive | inactive |  | 
36 | CN(C)N(C)C(=O)[C@@]1(Cc2ccccc2)CCCN(C(=O)[C@@H](Cc2c[nH]c3ccccc23)NC(=O)C(C)(C)N)C1 | inactive | inactive |  | 
37 | CC(C)/C=C1\NC(=O)C(C(C)C)n2c1nc1ccccc1c2=O (stereo not drawn) | inactive | inactive |  | 
38 | CN1CCN(Cc2ccc(NC(=O)Cc3ccc(Oc4cc(NC(=O)C5CC5)ncn4)cc3)cc2C(F)(F)F)CC1 | 6.31 µM (active) | 5.62 µM (active) |  | 
39 | COc1ccc(CCc2nc3cc(-c4c(C)noc4C)ccc3n2CC(C)N2CCOCC2)cc1Cl (stereo not drawn) | inactive | inactive |  | 
40 | COC1CC(=O)C23C(=O)NC(CC(C)C)C2C(C)C(C)=CC3/C=C(\C)CCCC1O (stereo not drawn) | inactive | inactive |  | 
41 | COc1ccccc1C(=O)Nc1cc2c(cc1N1CCCC1)n(C)c(=O)n2C | inactive | inactive |  | 
42 | O=C(Nc1ccccc1)c1ccc(Nc2nnc(-c3ccc(O)cc3)c3ccccc23)cc1 | inactive | inactive |  | 
43 | O=C(Nc1cnc(Cl)nc1)c1ccc(F)c(F)c1 | inactive | inactive |  | 
44 | CC1(C)CCC(C)(C)c2cc(C#Cc3ccc(C(=O)O)cc3)ccc21 | inactive | inactive |  | 
45 | CC12CCC3C1C(c1c(cc(O)c(C(=O)c4ccccc4)c1O)O2)C3(C)C (stereo not drawn) | inactive | inactive |  | 
46 | COC1=CC(=O)O/C1=C(/OC)[C@@H]1O[C@H]1c1ccccc1 | inactive | inactive |  | 
47 | C=C1CCN([C@H](C)[C@](O)(Cn2cncn2)c2ccc(F)cc2F)CC1 | inactive | inactive |  | 
48 | CC(C)c1ccc(NC(=O)c2cccs2)c(-c2nc3ccccc3[nH]c2=O)c1 | inactive | inactive |  | 
49 | C/C=C(/C)C(=O)OC1C=C2C3C(C)C(C)C(OC(=O)C(C)C(C)O)CC3(C)CCC2(C)C2(C)CC(OC(C)=O)C3C(C)(C)C(O)C(=O)CC3(C)C12 (stereo not drawn) | inactive | inactive |  | 
50 | COC(=O)C(Cc1ccc(OCCn2c(=O)sc3cc(C(=O)c4ccccc4)ccc32)cc1)C(=O)OC | inactive | inactive |  | 

Row | SMILES | Potency (Tov-21-G) | Potency (Tov112D) | activity change, negative = cytotoxicity (Tov-21-G) | activity change, negative = cytotoxicity (Tov112D)
51 | Cc1ccc(OC[C@H](O)[C@H](C)NC(C)C)c2c1CCC2 | inactive | inactive |  | 
52 | CC1(CO)CC(O)[C@]2(C(=O)O)CCC34CC3(C=CC3[C@]5(C)C(CC[C@]34C)C(C)(CO)[C@@H](O)[C@H](O)[C@@H]5O)C2C1 (stereo partly drawn) | inactive | inactive |  | 
53 | CC1(C)CCCC2(C)C1C(=O)C=C(C(=O)O)C2(O)C(=O)O (stereo not drawn) | inactive | inactive |  | 
54 | COc1cc2c(cc1OCCCN1CCCC1)N=C(N)C21CCC1 | inactive | inactive |  | 
55 | COc1cc([C@H]2O[C@H](c3cc(OC)c4c(c3)OCO4)[C@H](C)[C@H]2C)cc(OC)c1OC | inactive | inactive |  | 
56 | CC1(CO)CC2C(O)C3=C(CC(C)(O)C2C1)C(=O)OC3 (stereo not drawn) | inactive | inactive |  | 
57 | CCN1CCC[C@@H]1CNC(=O)c1ccc2c(c1)NC(=O)c1cccc(C)c1S2 | inactive | inactive |  | 
58 | COC(=O)CC[C@@H](C)C1CCC2C3CCC4C[C@H](OC(C)=O)CCC4(C)C3C[C@H](O)C21C (stereo partly drawn) | inactive | inactive |  | 
59 | Cc1csc(N(C(=O)CSc2ccc(-c3ccccc3)nn2)C2CC2)n1 | inactive | inactive |  | 
60 | Cn1ncc(Cl)c1-c1cc(C(=O)N[C@H](CN)Cc2ccc(F)c(F)c2)sc1Cl | 0.891 µM (active) | inactive |  | 
61 | CNC(=O)[C@@H](c1ccccc1)N1CCc2cc(OC)c(OC)cc2[C@@H]1CCc1ccc(C(F)(F)F)cc1 | inactive | inactive |  | 
62 | CCc1ccc(-c2nc(CSCC(=O)NCCc3ccccc3)c(C)o2)cc1 | inactive | inactive |  | 
63 | CCc1ccccc1OC[C@@H](O)CN[C@H]1CCCc2ccccc21 | inactive | inactive |  | 
64 | NS(=O)(=O)Nc1ncnc(OCCOc2ncc(Br)cn2)c1-c1ccc(Br)cc1 | inactive | inactive |  | 
65 | CCC(C)C1NC(=O)C(Cc2ccccc2)NC(=O)C(CCCCCC(=O)C(O)CO)NC(=O)C2CCCCN2C1=O (stereo not drawn) | inactive | inactive |  | 
66 | O=C(Cc1c(F)cccc1F)Nc1cc(OCc2ccc(Cl)cc2)ccn1 | inactive | inactive |  | 
67 | N[C@@H]1c2cccnc2[C@H](OC(=O)N2CCC(n3c(=O)[nH]c4ncccc43)CC2)CC[C@H]1c1cccc(F)c1F | inactive | inactive |  | 
68 | Cc1ccc(NC(=O)N2CCN(c3nc(N)nc4sc(-c5cccnc5)nc34)CC2)cc1 | inactive | inactive |  | 
69 | CN[C@@H]1[C@H](O[C@H]2[C@H](O[C@@H]3[C@@H](O)[C@H](O)[C@@H](N=C(N)N)[C@H](O)[C@H]3N=C(N)N)O[C@@H](C)[C@]2(O)CO)O[C@@H](CO)[C@H](O)[C@H]1O | inactive | inactive |  | 
70 | CCNC(=O)N1CCCN(c2ccc(C(=O)NCCc3ccc(Cl)cc3Cl)cc2NC(=O)c2cccc(Cl)c2)CC1 | inactive | inactive |  | 
71 | COC1CC(O[C@H]2CC[C@]3(C)C4CC[C@]5(C)C(C6=CC(=O)OC6)=CCC56OC46CC[C@@H]3C2)OC(C)C1O[C@@H]1O[C@H](CO[C@@H]2O[C@H](CO)[C@@H](O)[C@H](O)[C@H]2O)[C@@H](O)[C@H](O)[C@H]1O (stereo partly drawn) | 2.24 µM (active) | 2 µM (active) |  | 
72 | CC(C)(C)C1CCN(C(=O)n2ncc(C(O)(c3ccccc3)c3ccccc3)n2)CC1 | inactive | inactive |  | 
73 | CC(=O)O[C@H]1C[C@@](O)(C(C)C)[C@@H]2[C@@H](OC(=O)c3ccc(O)cc3)CC(C)=CC[C@@]12C | inactive | inactive |  | 
74 | C[C@H]1CC[C@@]2(OC1)O[C@H]1CC3[C@@H]4CC[C@@H]5C[C@@H](O[C@@H]6O[C@H](CO)[C@@H](O[C@@H]7O[C@H](CO[C@@H]8OC[C@@H](O)[C@H](O)[C@H]8O)[C@@H](O[C@@H]8O[C@H](CO)[C@H](O)[C@H](O)[C@H]8O)[C@H](O)[C@H]7O)[C@H](O)[C@H]6O)CC[C@]5(C)C4CC[C@]3(C)[C@H]1[C@@H]2C (stereo partly drawn) |  |  | -1.12% [at 11.6 µM] | 3.54% [at 11.6 µM]
